Data as given in PubChem BioAssay AID841 (Emory University Molecular Libraries Screening Center, 2007).
Among all 140,000 compounds or so, about 2,100 (1.5%) were called active. No stated cut-off is given here; in the data, active means protection mostly above about 24% (no sharp cut-off); inactive means mostly below about 26%. Many of the other results were omitted from the sample, so actives are more common in it than they were.

experiment: blockers of measles virus-induced cell death – single point, MLSMR library, absorbance, measles RdRp inhibitor project, primary screen (AID 841); conditions: Measles virus-infected cells, CPE protection, at 4 µM, hits give high values

Q: Which protection (pct of control) does the source give for Cc1ccc(N2C(=O)NC(=O)C(CCc3ccncc3)(Cc3cccc(Cl)c3Cl)C2=O)cc1 (stereo not given) here?
A: 7.36% (inactive)

Q: For Cc1cccc(-n2c(O)c(/C=N/N3CCOCC3)c(=O)[nH]c2=S)c1, which protection (pct of control) is on record?
A: 1.74% (inactive)

Q: With CN1CCN(c2cc(N3CCNCC3)ccc2[N+](=O)[O-])CC1 as the compound, how does the protection (pct of control) read?
A: 21.6% (inactive)

Q: Which protection (pct of control) does the source give for O=C1NC(=O)C(CCc2ccccn2)(Cc2cccc(Cl)c2Cl)C(=O)N1c1ccc(Br)cc1 (stereo not given) here?
A: 10.4% (inactive)

Q: With c1ccc2sc(C3CCCNC3)nc2c1 (stereo not given) as the compound, how does the protection (pct of control) read?
A: 54.6% (active)

Q: For CCOC(=O)C(O)(c1ccc(N)c(OC)c1)C(F)(F)F (stereo not given), which protection (pct of control) is on record?
A: 3.68% (inactive)

Q: For Cc1ccnc(-n2c(C)cc(/C=C3\C(=O)NC(=S)N(C)C3=O)c2C)c1, which protection (pct of control) is on record?
A: 5.91% (inactive)

Q: With Cc1cccc(OP(=O)(Oc2cccc(C)c2)OC(c2ccccc2)C(F)(F)F)c1 (stereo not given) as the compound, how does the protection (pct of control) read?
A: 1.45% (inactive)

Q: With CCOC(=O)C(O)(c1ccc(NC(=O)c2ccco2)c(OC)c1)C(F)(F)F (stereo not given) as the compound, how does the protection (pct of control) read?
A: 39.8% (active)

Q: For COC(=O)CN1C(=O)C2(C(C(=O)OC)=C(N)Oc3ccccc32)C2=C1CC(C)(C)CC2=O (stereo not given), which protection (pct of control) is on record?
A: 2.86% (inactive)

Q: With CNC(=O)N(C)c1nnc(C(C)(C)C)s1 as the compound, how does the protection (pct of control) read?
A: 54.7% (active)

Q: Which protection (pct of control) does the source give for COc1c(O)ccc2c1-c1c3c(cc4c1C(C2)N(C)CC4)OCO3 (stereo not given) here?
A: 6.07% (inactive)

Q: With CC(C)N(CC#CCC1(O)c2ccccc2-c2ccccc21)C(C)C as the compound, how does the protection (pct of control) read?
A: 14.5% (inactive)

Q: Which protection (pct of control) does the source give for CC(=O)Nc1ccccc1C(=O)OCC(=O)c1cccc2ccccc12 here?
A: 26.2% (inactive)

Q: With CC(=O)N(C1=NCCCS1)c1ccccc1F as the compound, how does the protection (pct of control) read?
A: 62.1% (active)

Q: Which protection (pct of control) does the source give for CN(C)c1ccc(/C=C2\CC3C4CC=C5CC(O)CCC5(C)C4CCC3(C)C2=O)cc1 (stereo not given) here?
A: 2.96% (inactive)

Q: For Cc1nc2ccccn2c1P(=S)(N1CCCCC1)N1CCCCC1, which protection (pct of control) is on record?
A: 4.18% (inactive)

Q: Which protection (pct of control) does the source give for CCN(N=Nc1nonc1OC)c1nonc1OC here?
A: 5.4% (inactive)

Q: With Cc1nn(Cc2ccccc2Cl)c(Cl)c1C(=O)OC(C(=O)NC(N)=O)C(C)C (stereo not given) as the compound, how does the protection (pct of control) read?
A: 14% (inactive)

Q: For Cn1c(C(=O)N2CCC(C(=O)N3CCC4(CC3)OCCO4)CC2)cc2sccc21, which protection (pct of control) is on record?
A: 8.88% (inactive)

Q: With COc1ccc(C2N3CC(C)(C)CN23)cc1 (stereo not given) as the compound, how does the protection (pct of control) read?
A: 8.77% (inactive)

Q: With O=C(C1CC(=O)N(C2CCCC2)C1)N1CCC2(CC1)OCCO2 (stereo not given) as the compound, how does the protection (pct of control) read?
A: 38.9% (active)

Q: For C=CCN1C(=O)C2(C(C(=O)OCC)=C(N)Oc3c2c(=O)oc2ccccc32)c2ccccc21 (stereo not given), which protection (pct of control) is on record?
A: 81% (active)

Q: For CC(C(=O)Nc1ccc(Cl)cc1Cl)N1CC=C(c2ccccc2)CC1 (stereo not given), which protection (pct of control) is on record?
A: 9.49% (inactive)

Q: For CCOC(=O)CC1=C(C(=O)OCC)C2(C(=O)N1)C(C(=O)OC)=C(N)Oc1ccccc12 (stereo not given), which protection (pct of control) is on record?
A: 9.79% (inactive)

Q: Which protection (pct of control) does the source give for O=c1[nH]c(=S)n(C2CC2)c(O)c1/C=N/N1CCOCC1 here?
A: 5.81% (inactive)

Q: With CCOC(=O)C(O)(c1ccc(N=Cc2ccccc2O)c(C)c1)C(F)(F)F (stereo not given) as the compound, how does the protection (pct of control) read?
A: 5.53% (inactive)

Q: Which protection (pct of control) does the source give for CCC(=O)CC(c1ccc([N+](=O)[O-])cc1)c1c(O)c2ccccc2oc1=O (stereo not given) here?
A: 15.5% (inactive)

Q: For COC(=O)C(O)(c1ccc(NC(=O)c2ccco2)c(OC)c1)C(F)(F)F (stereo not given), which protection (pct of control) is on record?
A: 3.68% (inactive)

Q: Which protection (pct of control) does the source give for CN(C)C(=O)Oc1ccc(OCc2cccc[n+]2C)cc1 here?
A: 6.21% (inactive)
